# Measured values taken from PubChem BioAssay (EPA / NIEHS).
# Inconclusive results are not listed. The source made the active and inactive calls. The calls were made as follows, unless noted: active = hit-call score of the fitted dose curve at least 0.9, where 1 is the maximum; inactive = score below 0.9.
# How the values were obtained:
# SERPINA7 (gene 6906) = assay: CCTE_GLTED_hTBG: CCTE's human Thyroxine-binding Globulin (TBG) Inhibition Assay, Great Lakes Toxicology and Ecology Division (GLTED) Lab (AID 2284343; active = hit-call score of the fitted dose curve at least 0.9, where 1 is the maximum;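 also: active chemicals lower fluorescence versus DMSO baseline by displacing probe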)
# How it was run: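 hTBG + test chem, 2 h; ANSA probe displacement; fluorescence readout ex380/em475; DMSO = neg ctrl/baseline; cell-free.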
# TTR (gene 7276) = assay: CCTE_GLTED_hTTR_0.125uM: CCTE's human Transthyretin (hTTR) Inhibition Assay, with 0.125uM TTR, Great Lakes Toxicology and Ecology Division (GLTED) Lab (AID 2284431);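 also: hits lower the fluorescence signal relative to DMSO baseline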
# How it was run: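 TTR 0.125uM + test chemical, 2 h; ANSA probe displacement; ex 380/em 475 fluorescence; signal loss vs DMSO control.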
# [1] = CCTE_Padilla_ZF_Score.Craniofacial: CCTE's 144 Hour Post-fertilization zebrafish Assay Score for Craniofacial Malformation, Padilla Lab (AID 2284405)
# How it was run: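 Wild-type zebrafish embryos (with chorions), one per well in 10% Hanks', were dosed at 6–8 hpf in sealed plates and kept at 26C. They were rinsed at 5 dpf. At 6 dpf two blinded assessors scored craniofacial malformations by brightfield stereomicroscopy.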
# [2] = CCTE_Padilla_ZF_Score.Edema: CCTE's 144 Hour Post-fertilization zebrafish Assay Score for Edema Malformation, Padilla Lab (AID 2284406)
# How it was run: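 Wild-type zebrafish embryos, one per well in Hanks' solution, dosed at 6-8 hpf, sealed and reared at 26C on a 14:10 h cycle; rinsed on 5 dpf. At 6 dpf, blinded assessors scored edema by stereomicroscopy.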
# [3] = CCTE_Padilla_ZF_Score.Spine: CCTE's 144 Hour Post-fertilization zebrafish Assay Score for Spine Malformation, Padilla Lab (AID 2284407)
# How it was run: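 Wild-type zebrafish embryos, one per well in Hanks' solution, dosed at 6–8 hpf in sealed plates at 26C, 14:10 h light:dark; rinsed at 5 dpf. Two blinded assessors scored spinal defects by stereomicroscopy at 6 dpf; fitted versus DMSO.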
# [4] = CCTE_Padilla_ZF_Score.Swim_bladder: CCTE's 144 Hour Post-fertilization zebrafish Assay Score for Swim Bladder Malformation, Padilla Lab (AID 2284408)
# How it was run: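 Wild-type zebrafish embryos, one per well in 10% Hanks', dosed at 6–8 hpf, sealed, reared at 26C and rinsed at 5 dpf. Blinded assessors scored uninflated swim bladder by stereomicroscopy at 6 dpf, relative to DMSO.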
# [5] = CCTE_Padilla_ZF_Score.Position: CCTE's 144 Hour Post-fertilization zebrafish Assay Score for Position, Padilla Lab (AID 2284409)
# How it was run: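 Wild-type zebrafish embryos (with chorions) exposed singly from 6–8 hpf in sealed wells of Hanks' solution at 26C, rinsed at 5 dpf. At 6 dpf, blinded assessors scored abnormal water-column position by brightfield stereomicroscopy, relative to DMSO.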
# [6] = CCTE_Padilla_ZF_Score.Living: CCTE's 144 Hour Post-fertilization zebrafish Assay Score for Viability, Padilla Lab (AID 2284410);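 also: larval death at 6 dpf judged by absent heartbeat or coagulation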
# How it was run: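 Wild-type zebrafish embryos were exposed singly from 6–8 hpf in sealed wells of Hanks' solution at 26C, then rinsed at 5 dpf. At 6 dpf, blinded assessors scored mortality (no heartbeat or coagulation) by stereomicroscopy, fitted against DMSO.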
# [7] = CCTE_Padilla_ZF_Score.General: CCTE's 144 Hour Post-fertilization zebrafish Assay Score for General Malformation, Padilla Lab (AID 2284411)
# How it was run: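 Wild-type zebrafish embryos were plated singly at 6-8 hpf in 10% Hanks' and exposed in sealed wells at 26C until rinsed on 5 dpf. At 6 dpf two blinded assessors scored mortality, hatching and malformations by stereomicroscopy; gain-of-signal versus DMSO.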
# [8] = CCTE_Padilla_ZF_Score.Tail: CCTE's 144 Hour Post-fertilization zebrafish Assay Score for Tail Malformation, Padilla Lab (AID 2284414)
# How it was run: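 Wild-type zebrafish embryos, one per well in 200 uL 10% Hanks', dosed at 6-8 hpf, sealed, and kept at 26 C on a 14:10 h light cycle. Chemical was rinsed out at 5 dpf. Blinded brightfield scoring of tail defects followed at 6 dpf.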
# [9] = CCTE_Padilla_ZF_Score.Blood_pooling: CCTE's 144 Hour Post-fertilization zebrafish Assay Score for Blood Pooling, Padilla Lab (AID 2284415)
# How it was run: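 Wild-type outbred zebrafish embryos, one per well in 10% Hanks', exposed from 6–8 hpf in sealed plates at 26C on 14:10 h light:dark, rinsed at 5 dpf. Blinded stereomicroscope scoring of blood pooling at 6 dpf; gain-of-signal versus DMSO.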
# [10] = CCTE_Padilla_ZF_Score.Any: CCTE's 144 Hour Post-fertilization zebrafish Assay Score for Any Mortality or Malformation, Padilla Lab (AID 2284416)
# How it was run: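 Wild-type zebrafish embryos with chorions, one per well in 10% Hanks' from 6–8 hpf, dosed in sealed plates at 26 C, 14:10 h light:dark; rinsed at 5 dpf; blinded scoring at 6 dpf for death or malformation, versus DMSO.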
# [11] = CCTE_Mundy_HCI_iCellGluta_NOG_NeuriteCount: CCTE's Neurite Outgrowth Assay in iCellGluta cells for Neurite Count, Mundy Lab (AID 2284342; active = hit-call score of the fitted dose curve at least 0.9, where 1 is the maximum;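 also: chemical exposure about 48 hours starting 2 hours after plating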)
structure (smiles),measurement,setting,value
Oc1ccc(Cl)cc1Cc1cc(Cl)ccc1O,AC50,SERPINA7 (gene 6906),0.072 µM (active)
same,AC50,TTR (gene 7276),0.129 µM (active)
FC(F)=C(F)OC(F)(F)C(F)(F)C(F)(F)F,outcome,[1],inactive
same,outcome,[2],inactive
same,outcome,[3],inactive
same,outcome,[4],inactive
same,outcome,[5],inactive
same,outcome,[6],inactive
same,outcome,[7],inactive
same,outcome,[8],inactive
same,outcome,[9],inactive
same,outcome,[10],inactive
Nc1ncn([C@@H]2O[C@H](CO)[C@@H](O)[C@H]2O)c(=O)n1,outcome,[11],inactive
CCCCCCCCCCCCCCCC[N+](C)(C)CC,outcome,[7],inactive
CCCCC(CC)COC(=O)c1ccccc1O (stereo unspecified),outcome,[7],inactive
COC(=O)c1c(C)cc(O)c(C)c1O,AC50,TTR (gene 7276),1.29 µM (active)
CCCCCCCCCCc1ccccc1,outcome,[7],inactive
Cc1ccc(C(C)c2ccc(C)c(C)c2)cc1C,AC50,SERPINA7 (gene 6906),1.8 µM (active)
CCOC(=O)Cc1cccc2ccccc12,AC50,SERPINA7 (gene 6906),13.4 µM (active)
O=Nc1ccc(O)cc1,outcome,[7],inactive
CCCCC/C=C\C/C=C\CCCCCCCC(=O)OC,outcome,[7],inactive
same,AC50,TTR (gene 7276),9.84 µM (active)
N[C@H]1C(O)O[C@H](CO)[C@H](O)[C@@H]1O (stereo partly specified),outcome,[11],inactive
O=S1(=O)OC(c2ccc(O)cc2)(c2ccc(O)cc2)c2ccccc21,AC50,TTR (gene 7276),3.34 µM (active)
c1ccc2c(c1)ccc1cc3c(ccc4ccccc43)cc12,outcome,[7],inactive
CC(C)(C)c1ccc(OC(=O)c2ccccc2O)cc1,AC50,SERPINA7 (gene 6906),1.69 µM (active)
CCCCCCCCCCCCCOP(=O)(O)O,AC50,SERPINA7 (gene 6906),2.24 µM (active)
same,AC50,TTR (gene 7276),0.78 µM (active)
CC1(C)S[C@@H]2[C@H](NC(=O)COc3ccccc3)C(=O)N2[C@H]1C(=O)O,outcome,[11],inactive
CCCCCCCCCCOS(=O)(=O)O,AC50,TTR (gene 7276),3.68 µM (active)
CC=CC(F)(F)C(F)(F)C(F)(F)F,outcome,[1],inactive
same,outcome,[2],inactive
same,outcome,[3],inactive
same,outcome,[4],inactive
same,outcome,[5],inactive
same,outcome,[6],inactive
same,outcome,[7],inactive
same,outcome,[8],inactive
same,outcome,[9],inactive
same,outcome,[10],inactive
CCCCCCCCc1ccc(Nc2ccc(CCCCCCCC)cc2)cc1,outcome,[7],inactive
CN(C)c1ccc(N=Nc2ccccc2C(=O)O)cc1,AC50,SERPINA7 (gene 6906),25.6 µM (active)
same,AC50,TTR (gene 7276),8.96 µM (active)
O=C(C=Cc1ccccc1)OCc1ccccc1,AC50,SERPINA7 (gene 6906),25.7 µM (active)
CCOC(F)(F)C(F)(F)C(F)(F)C(F)(F)F,outcome,[1],inactive
same,outcome,[2],inactive
same,outcome,[3],inactive
same,outcome,[4],inactive
same,outcome,[5],inactive
same,outcome,[6],inactive
same,outcome,[7],inactive
same,outcome,[8],inactive
same,outcome,[9],inactive
same,outcome,[10],inactive
O=c1cc(-c2ccccc2)oc2ccccc12,AC50,SERPINA7 (gene 6906),18.5 µM (active)
same,AC50,TTR (gene 7276),10.8 µM (active)
CCCCCCCC/C=C\CCCCCCCC(=O)O,AC50,SERPINA7 (gene 6906),8.56 µM (active)
same,AC50,TTR (gene 7276),3.32 µM (active)
COCc1c(C(C)C)nc(C(C)C)c(/C=C/[C@@H](O)C[C@@H](O)CC(=O)O)c1-c1ccc(F)cc1,outcome,[7],inactive
C#CC1(O)CC[C@H]2[C@@H]3CCC4=CCCC[C@@H]4[C@H]3CC[C@@]21C (stereo partly specified),AC50,[7],2.31 µM (active)
S=C(NC1CCCCC1)NC1CCCCC1,AC50,[7],25.5 µM (active)
C=CCOCC(O)CCl (stereo unspecified),outcome,[7],inactive
CC1=NN(c2cc(S(=O)(=O)O)ccc2Cl)C(=O)C1N=Nc1ccccc1 (stereo unspecified),outcome,SERPINA7 (gene 6906),inactive
same,AC50,TTR (gene 7276),5.76 µM (active)
CCCCC(CC)CCC(CC(C)C)OS(=O)(=O)O (stereo unspecified),AC50,SERPINA7 (gene 6906),11.1 µM (active)
same,AC50,TTR (gene 7276),0.382 µM (active)
